# Data reported in PMC4336329 (PLoS ONE, 2015).
# Hit rate of the full screen: of about 310,000 compounds, about 14,000 (4.5%) showed an effect of 50% or more. Effects have a minus sign here. Shown is part of a subset that was picked to be rich in strong results.
# Molecular target: human ether-à-go-go-related gene (hERG) potassium channel (human, UniProt Q12809)
# Assay: primary screen, population patch clamp on CHO cells stably expressing hERG; higher = less effect of the substance
# 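Further: peak tail current of the secondary pulse compared with the same well before compound.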
# human ether-à-go-go-related gene (hERG) potassium channel, sequence (Q12809 whole entry, looked up): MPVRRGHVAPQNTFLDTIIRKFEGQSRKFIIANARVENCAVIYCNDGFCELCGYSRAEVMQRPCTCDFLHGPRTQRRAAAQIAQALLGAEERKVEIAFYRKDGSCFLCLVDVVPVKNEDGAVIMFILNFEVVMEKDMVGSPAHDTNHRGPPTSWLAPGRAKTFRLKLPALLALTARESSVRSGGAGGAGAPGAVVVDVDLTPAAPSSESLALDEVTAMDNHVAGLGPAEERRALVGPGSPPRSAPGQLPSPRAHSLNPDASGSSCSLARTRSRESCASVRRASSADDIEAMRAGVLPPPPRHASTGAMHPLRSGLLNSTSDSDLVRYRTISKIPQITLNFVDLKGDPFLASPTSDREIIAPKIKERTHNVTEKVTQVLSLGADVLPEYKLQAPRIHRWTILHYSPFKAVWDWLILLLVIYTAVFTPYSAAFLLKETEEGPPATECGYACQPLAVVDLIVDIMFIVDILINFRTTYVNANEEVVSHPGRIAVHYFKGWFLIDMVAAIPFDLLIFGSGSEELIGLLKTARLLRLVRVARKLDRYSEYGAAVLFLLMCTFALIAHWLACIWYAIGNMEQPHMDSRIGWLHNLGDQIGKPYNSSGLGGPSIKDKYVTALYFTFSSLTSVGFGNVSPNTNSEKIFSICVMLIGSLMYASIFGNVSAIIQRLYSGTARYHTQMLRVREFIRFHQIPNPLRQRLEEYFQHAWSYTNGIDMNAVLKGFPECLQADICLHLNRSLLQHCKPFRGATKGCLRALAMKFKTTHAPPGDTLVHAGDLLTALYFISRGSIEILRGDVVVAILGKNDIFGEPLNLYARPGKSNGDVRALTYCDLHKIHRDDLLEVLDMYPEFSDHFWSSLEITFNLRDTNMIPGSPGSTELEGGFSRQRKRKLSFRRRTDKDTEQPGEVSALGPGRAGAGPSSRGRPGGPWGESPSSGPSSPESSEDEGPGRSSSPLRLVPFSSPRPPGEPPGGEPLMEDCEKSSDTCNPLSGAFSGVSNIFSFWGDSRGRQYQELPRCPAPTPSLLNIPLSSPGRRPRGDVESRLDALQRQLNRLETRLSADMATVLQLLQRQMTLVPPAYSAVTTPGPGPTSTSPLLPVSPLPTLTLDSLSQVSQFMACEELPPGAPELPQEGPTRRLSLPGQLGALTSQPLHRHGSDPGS
row,SMILES,"hERG current change (%, negative = inhibition) at 10uM [%]"
1,COc1ccc(C2N=C(Nc3ccc(C)cc3)Nc3nc(C)cc(=O)n32)cc1 (centres unmarked),1.81
2,C=CCn1c(COc2ccc(Cl)cc2)nnc1SCC(=O)NCC(=O)OCC,-31.4
3,CCn1c(SCC(=O)Nc2ncc(C(F)(F)F)cc2Cl)nnc1-c1cccc(C)c1,-69.9
4,CCS(=O)(=O)N1CCC(C(=O)NCCCN2CCC(Cc3ccccc3)CC2)CC1,-65.5
5,CC(=O)NNC(=O)CSc1nnc(-c2ccccc2)c(-c2ccccc2)n1,19.4
6,COc1ccccc1-c1nnc(SCc2nc3ccccc3s2)n1C,-17
7,Cc1ccc2nc(SCC(=O)Nc3cc([N+](=O)[O-])ccc3F)[nH]c2c1,-57.4
8,Cc1ccccc1C(=O)Nc1ccnn1C1CCN(Cc2cccnc2)CC1,-77.4
9,COc1ccc(S(=O)(=O)NCc2ccccc2)cc1Br,6.25
10,COc1ccccc1NC(=O)c1cc2c(CO)cnc(C)c2oc1=Nc1ccc(OC)c(OC)c1,13.3
11,Cl.O=C1c2cccc3cccc(c23)C(=O)N1CC1CCN(CC(O)COc2ccc3ccccc3c2)CC1 (centres unmarked),-46.1
12,O=C(CN1C(=O)c2cccc3cccc1c23)Nc1ccc(S(=O)(=O)N2CCOCC2)cc1,-9.06
13,CCCOc1ccccc1C1CC(=O)NC2=C1C(=O)CCC2 (centres unmarked),-1.24
14,COc1cccc(-n2c(Cc3cc(=O)[nH]c(=O)[nH]3)nnc2SCC(=O)N2CCCCCC2)c1,0.34
15,O=C(Nc1cccn(Cc2ccc(F)cc2)c1=O)NC1CCCCC1,-36.2
16,Cn1ncc2c(Nc3cccc([N+](=O)[O-])c3)ncnc21,7.09
17,CCOc1ccc(C(=O)Nc2ccccc2CC)cc1[N+](=O)[O-],-21.9
18,OC(C#CCCN1CCCCC1)(c1ccccc1)c1ccccc1,-53.8
19,CCN1CCN(CC(=O)Nc2nc3ccccc3s2)CC1.O=CO,-22.7
20,O=C(CN1CCN(S(=O)(=O)c2ccc(F)cc2)CC1)Nc1cccc(C(F)(F)F)c1,-55.5
21,CCOc1cc(/C=N/NC(N)=O)cc(Br)c1OCC(=O)Nc1ccccc1C,-65.7

row,SMILES,"hERG current change (%, negative = inhibition) at 10uM [%]"
1,COC(=O)C1CCN(c2ccc([N+](=O)[O-])cc2[N+](=O)[O-])CC1,-0.88
2,O=C(CSc1nnc(COc2ccc(Cl)cc2)o1)NC1CC2CCC1C2 (centres unmarked),11.5
3,O=C(NCc1ccco1)c1cc2nc(-c3cccs3)cc(C(F)(F)F)n2n1,-17.6
4,CN(C(=O)Cn1nnc(-c2ccc(F)cc2)n1)C1CCS(=O)(=O)C1 (centres unmarked),-2.38
5,CCn1cc(C(=O)N2CCCC(N3CCN(c4cccc(C(F)(F)F)c4)CC3)C2)cn1 (centres unmarked),-29.2
6,O=c1oc2cc(OCc3ccc(C(F)(F)F)cc3)ccc2cc1-c1ccccn1,10.4
7,Cc1ccccc1C(=O)N1CCC(C(=O)Nc2nc3ccc(F)cc3s2)CC1,-42.8
8,Cc1cc(C(=O)Nc2nc3ccc(Cl)cc3s2)nn1C,5.89
9,O=C(Cn1cc([N+](=O)[O-])cn1)Nc1ccccn1,16.1
10,O=C(O)c1cn(-c2ccccc2)nc1-c1ccc(F)cc1,23.6
11,COc1ccc(/C=C(\NC(=O)c2ccc(C)cc2)C(=O)NCCN2CCOCC2)cc1,-64.6
12,O=C(NCc1ccco1)/C(=C/c1ccc(Br)cc1)NC(=O)c1ccco1,0.657
13,COc1cccc(Oc2coc3cc(OC(=O)N4CCOCC4)ccc3c2=O)c1,-4.27
14,COc1cccc(NC(=O)Cn2c(CCC(=O)O)ccc2-c2cccs2)c1,12.4
15,CC(C)(C)N1CC(c2nc3ccccc3n2Cc2ccccc2)CC1=O (centres unmarked),-47.2
16,CCCC(=O)N1CCN(c2ccc(NC(=S)NC(=O)c3cccc(C)c3)cc2)CC1,-18.3
17,COc1ccccc1-c1nnc2sc(COc3ccccc3)nn12,-2.14
18,COc1ccc(C(=O)OCC(=O)NCC2CCCO2)cc1[N+](=O)[O-] (centres unmarked),2.12
19,O=C(Nc1cccc(-c2nc3ccccc3[nH]2)c1)c1ccco1,-16.9
20,COc1ccc(CNC(=O)C/C(C)=N/NC(=O)c2ccc(OC)cc2OC)cc1,-10.5
21,CCc1noc(C)c1C(=O)OC(C)C(=O)Nc1cc([N+](=O)[O-])ccc1OC (centres unmarked),-53.1

row,SMILES,"hERG current change (%, negative = inhibition) at 10uM [%]"
1,Cc1ccc(NC(=O)Cc2ccccc2Cl)cc1S(=O)(=O)N(C)C,0.299
2,COc1ccccc1C(=O)COC(=O)CSC(C)C(=O)Nc1cc(C)on1 (centres unmarked),-13.7
3,COc1ccc(/C=N/n2cnc3c([nH]c4ccc(Br)cc43)c2=O)cc1CN1CCOCC1,-8.88
4,CC1CN(C(=O)c2cccc(COc3ccccc3Cl)c2)CC(C)O1 (centres unmarked),-49.3
5,CCOC(=O)CCNC(=O)N1CCCC(CCC(=O)N(C)CCc2ccccn2)C1 (centres unmarked),-52.3
6,CC/C(=C/c1sc2ccccc2[n+]1CC)SC.COS(=O)(=O)[O-],0.104
7,CCCNC(=O)C(Cc1cccc(C#N)c1)NC(=O)c1cccc([N+](=O)[O-])c1 (centres unmarked),-10.2
8,COc1ccc(CCN2CN(S(=O)(=O)c3ccccc3)c3nc4ccccc4nc32)cc1OC,-0.784
9,COc1ccc(C(=O)Nc2cc(C)nn2-c2nc3ccccc3[nH]2)c(OC)c1,-5.95
10,O=C(NCC(c1cccnc1)N1CCN(c2ccccc2)CC1)Oc1ccccc1 (centres unmarked),-19.2
11,Cc1ccc(C)c(NC(=O)NCCN2CCCCC2)c1,-15.1
12,Cc1onc(-c2ccccc2Cl)c1C(=O)O/N=C(\N)c1ccc([N+](=O)[O-])o1,-43.6
13,O=C(CCN1c2ccccc2Sc2ccccc21)OCC(=O)N1CCN(C(=O)c2ccco2)CC1,-66
14,COC(=O)CSC1=C(C#N)C(c2cccc(F)c2)CC(=O)N1 (centres unmarked),9.97
15,CCCS(=O)(=O)N1CCC(C(=O)NCCc2ccccc2)CC1,1.42
16,CCN(CC)S(=O)(=O)c1cc(NC(=O)[C@@H](NC(N)=O)C(C)C)ccc1C,15.5
17,COc1cc(CNC(C)c2ccccc2)cc(Cl)c1OCC(=O)Nc1ccccc1.Cl (centres unmarked),9.86
18,CC(=O)c1c(N2CCN(Cc3ccccc3)CC2)[nH]c(-c2ccccc2)nc1=S,2.17
19,O=S(=O)(N/N=C\c1ccc(-c2ccccc2Cl)o1)c1ccccc1,10.4
20,CCCCCC(=O)N1CCN(c2ccc(C(C)=O)cc2F)CC1,-60.9
21,O=C(CCCN1C(=O)C2CC=CCC2C1=O)Nc1ccccc1F (centres unmarked),1.61

row,SMILES,"hERG current change (%, negative = inhibition) at 10uM [%]"
1,CCC/C=C(\CCC)C(NS(=O)(=O)c1ccc(C(F)(F)F)cc1)c1ccccc1 (centres unmarked),15.5
2,Cc1sc2nc(CN3CCCC3)nc(N3CCN(S(=O)(=O)c4cccc(F)c4)CC3)c2c1C,-70.1
3,COC(=O)c1ccc2c(c1)NC1=C(C(=O)CC(C)(C)C1)C(c1ccncc1)N2 (centres unmarked),-4.48
4,CN(CC(=O)Nc1ccc(Cl)c(C(F)(F)F)c1)C(=O)CNC(=O)C1CCCCC1,-31.5
5,COC(=O)c1ccc(NC(=O)CCS(=O)(=O)c2ccc(Br)cc2)cc1,28.8
6,O=C(c1ccc(OC2CCN(C/C=C/c3ccccc3)CC2)cc1)N1CCCC1,-75.7
7,O=[N+]([O-])c1cccc2c(N3CCCC3)ccnc12,-77.7
8,CCOc1ccc(S(=O)(=O)N2CCN(Cc3ccccc3)CC2)cc1,1.61
9,CCOC(=O)C1CCCN(C(=O)CCn2nnnc2CN2CCOCC2)C1 (centres unmarked),18.4
10,Cc1ccc(C(C)(C)C)c(OCCN2CCCC2)c1,-19.5
11,CCOc1ccc(NC(=S)NCCCN2CCN(c3ccc(OC)cc3)CC2)cc1,-70.7
12,COc1ccc(NS(=O)(=O)c2ccc(NC(=S)NC(=O)/C=C/c3ccccc3)cc2)nn1,-3.33
13,O=C(NC(NNc1ccc([N+](=O)[O-])cc1)(C(F)(F)F)C(F)(F)F)c1ccc(F)cc1,-2.67
14,CCOC(=O)c1ccc(-n2c(CN3CCN(CC)CC3)nc3ccc([N+](=O)[O-])cc3c2=O)cc1,-55
15,CN1CCN(C(=O)C23CCC(C)(C(=O)C2Br)C3(C)C)CC1 (centres unmarked),1.95
16,O=C(/C=C/c1cccc([N+](=O)[O-])c1)NCCSCc1c(Cl)cccc1Cl,-11.9
17,CCN(Cc1ccccc1)S(=O)(=O)c1ccc2c(c1)NC(=O)CS2,-44.5
18,CCOc1ccc2nc(NC(=S)N(C)C)sc2c1,13
19,O=C(COC(=O)C1CCC(=O)N1)Nc1ccc(Br)cc1 (centres unmarked),12
20,CSC(=NC#N)N1CCN(c2ccc([N+](=O)[O-])cc2)CC1,-77
